Article PMC12136788
Substitutions are numbered along the chain they refer to. The full ranking holds about 24,000 sequences; the median of “enrichment r” is about 0.99, and the highest 2% start at about 3.7. This excerpt belongs to a sample that is enriched for the highest values.

T1: UNK ZnF1-3 (human, UniProt Q9C0B0 31-174)
T1 sequence: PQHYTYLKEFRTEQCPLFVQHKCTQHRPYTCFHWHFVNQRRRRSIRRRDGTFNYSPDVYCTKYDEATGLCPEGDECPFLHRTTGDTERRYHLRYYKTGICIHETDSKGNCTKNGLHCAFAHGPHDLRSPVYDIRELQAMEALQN

B1: chr2:9725471:9725472:-_ENSG00000134308_ENST00000238081|hu_hu|FALSE|FALSE (ssRNA)
RNA: GGGAGUUCUACAGUCCGACGAUCUGCCGCAUCACAUUCUUCUCCUGCACUGUCUGAUGUCCAAAGUGUUAGGUUGUCUCUAAGCAACUGCAUGAUGAGGGUGCUGUCUUUGUAUGAGUCUUCAUUCAGUGUAUCAAGUUCAGCCAACAGAGGAUUGAGCAUCA
B2: 27821128_27827609_1759_CDS_ENSMUSG00000022263_ENSMUST00000090247|mouse|control|control (ssRNA)
RNA: GGGAGUUCUACAGUCCGACGAUCGCCCUGGUGAUGAUGAAUGGCGUCUUCCAGGUCCUGCAGCUCCGAGGGAAGGUCUACUUCACCACAGGCCUUACACCACGAGUCCACGUUGCUCAUGUACUUCUCAGCCUUCUGGUGAAACAACAGAGGAUUGAGCAUCA
B3: chr8:21961785:21961786:+_ENSG00000158863_ENST00000289921|hu_hu|FALSE|FALSE (ssRNA)
RNA: GGGAGUUCUACAGUCCGACGAUCGCACUGAGGAGAGGGGAGGGUCUGUGACUCCCAAACCCUCGAAUAUUUUAUGAAUCUAAGAGUCCAGACGCAGUUCAUCCACGGAGAUCUGCGCCCCGUCCACACCAACACCCACGUUUGCAACAGAGGAUUGAGCAUCA
B4: chr2:216981417:216981418:+_ENSG00000079246_ENST00000392132|hu_hu|hu_hu_hu_mus_True|8_48 (ssRNA)
RNA: GGGAGUUCUACAGUCCGACGAUCCUGAUACUGGUCCUUGCCAGCAAGGGCAUUAUCAGUGCCAUCUGUGCCAUAGAGGACUAACGCAAUCUCAUCCUUGCUCUCCGAAAAUACCUGUCGUUGGACAAACAUGGUUAUCACUUUCAACAGAGGAUUGAGCAUCA
B5: chr7:65705844:65705845:+_ENSG00000169902_ENST00000304842|hu_mus|hu_hu_hu_mus_False|18_108 (ssRNA)
RNA: GGGAGUUCUACAGUCCGACGAUCAAAAGGAUCUUUAUUACAUAAAUAAGGUGCCGGCUCCCCAUGUUUAACAAUGACCUCCAGAAGGAAGGCUUGCAUGGCAGAAUCUAGCACUUCAUCAGUAACACCCGCCUCAUCCAAGCGCAACAGAGGAUUGAGCAUCA
B6: chr18:43795804:43795805:+_ENSG00000152242_ENST00000321319|hu_hu|FALSE|FALSE (ssRNA)
RNA: GGGAGUUCUACAGUCCGACGAUCCUCCUCCAUCUUCAUUUCAGAAUUUCAAGUUAAAUCAUGGAGUAGAGUCUAGGAAAUGAUAUCAAAGAUGCAACAGGAAAGCAACCUGCGCUCCGCGGCGACUCCGUGCCUUCUCGCUCGCAACAGAGGAUUGAGCAUCA
B7: chr11:100882373:100882374:+_ENSMUSG00000019302_ENSMUST00000044721|mus_mus|mus_mus_mus_hu_True|38_108 (ssRNA)
RNA: GGGAGUUCUACAGUCCGACGAUCUUCCUGGUUAGUGUUGAUUUCCUUCAGUUCAUUUUCAAUCUUCUCAAAAUUGGCCUCUAAGUCAAUCAUGUCCCGAGGGAAGGGAACCUCUGGGUUUUCACCGGUGUCCAUAAUCGGAAUCAACAGAGGAUUGAGCAUCA
B8: chr18:33597908:33597909:-_ENSMUSG00000042834_ENSMUST00000171533|mus_hu|motif|central (ssRNA)
RNA: GGGAGUUCUACAGUCCGACGAUCCAUCAAAAGAGUACAUGGAUAAAAUAUAGAGAUAUACAGACAAUUGAUGAACAUAAACGGCGGGGUUUGUUACAUCUAAAUGAAAAAAAAGGUGGGGGGGGGACUCUCAGCCUCUGCAAGCAACAGAGGAUUGAGCAUCA
B9: chr9:122046315:122046316:+_ENSMUSG00000038145_ENSMUST00000120173|mus_hu|FALSE|FALSE (ssRNA)
RNA: GGGAGUUCUACAGUCCGACGAUCUAGUUUGGUCUGGGUGUCAAUAACUUCAUAAAGGCGGACGAUGUUAGGAUGCUGCACUAGUUUCAUGCAUCUCACUUCCUGGAAAAGAUGACCAGUAGCUAGAGUGUCCAGUUUUGUCUUCAACAGAGGAUUGAGCAUCA
B10: chr1:46159212:46159213:+_ENSG00000159596_ENST00000372025|hu_mus|hu_hu_hu_mus_True|28_108 (ssRNA)
RNA: GGGAGUUCUACAGUCCGACGAUCUCUGAUCCCACCCAAGAAAGCUAGGAAACCGGCUCCAUAAGCCAUCUGAGUGAAAGCUAGGACGGGGAUAUAAGACUUUGUUAUCAGCAUGACAAGUGGGGGAGCAGUAAAGGGGAUUAACAACAGAGGAUUGAGCAUCA
B11: chr1:46159212:46159213:+_ENSG00000159596_ENST00000372025|hu_mus|hu_hu_hu_mus_True|28_48 (ssRNA)
RNA: B10 RNA with A33U, G90A
B12: chr12:51141157:51141158:+_ENSG00000066084_ENST00000301180|hu_mus|FALSE|FALSE (ssRNA)
RNA: GGGAGUUCUACAGUCCGACGAUCUCAAAGAAAAGCAACAGAAAAUAAAAAAAAAAAAAGAAGUAGUCAUUACCAGAAGGAGGAAAAGACUAGAAGCCUGGGCAAGGCAUGAAGGUGUCUGCUGCAAUUUCAGUACUCGGGACACAACAGAGGAUUGAGCAUCA
B13: chr1:46159212:46159213:+_ENSG00000159596_ENST00000372025|hu_mus|hu_hu_hu_mus_True|28_58 (ssRNA)
RNA: B10 RNA with A33U, G83A, G84U, C86U
B14: 104520116_104520236_3471_3pUTR_ENSMUSG00000027175_ENSMUST00000111118|mouse|control|control (ssRNA)
RNA: GGGAGUUCUACAGUCCGACGAUCAAGUUAAAAUUCCAGCCUAUGUGAAAAGAGAUACAAUUUAACACAGGUGACAGGACGCUCUGCUGUUAGUUUCCCUACAUCAAAGACUAUUCCAGUACAAUGAACAGGAGGGUUUGGAAGCAACAGAGGAUUGAGCAUCA
B15: chr2:49628383:49628384:+_ENSMUSG00000026764_ENSMUST00000028102|mus_mus|FALSE|FALSE (ssRNA)
RNA: GGGAGUUCUACAGUCCGACGAUCUUGGUACUGACGGGGUUUGCAGACUUGCCCUGCAAAGGACCCCUCCAUCAGACUCCAAUAGCAGCCAACAGUGGCAACAACAUGAAACAAAGUGAACACAGGUAAACACAAAAUCAUCUUCAACAGAGGAUUGAGCAUCA
B16: chr19:16212804:16212805:+_ENSG00000167460_ENST00000300933|hu_mus|hu_hu_hu_mus_False|88_108 (ssRNA)
RNA: GGGAGUUCUACAGUCCGACGAUCAACAAAUAUGCAAUGAAGGAAAGCAUCAAGGAUGAACAGCAUUAAAGCUCAGUCAGAAGGCACAUGGGCAACAAUGAUCACCCCAGCAUUCUCGCUUGGAAUGCUUAAAGACAAUCUGUUCAACAGAGGAUUGAGCAUCA
B17: chr1:46159212:46159213:+_ENSG00000159596_ENST00000372025|hu_mus|hu_hu_hu_mus_True|1_28 (ssRNA)
RNA: B10 RNA with A33U, A143G
B18: chr18:33597908:33597909:-_ENSMUSG00000042834_ENSMUST00000171533|mus_hu|FALSE|FALSE (ssRNA)
RNA: B8 RNA with G82U, G83A, G85U, G86A
B19: chr16:94664806:94664807:+_ENSMUSG00000040785_ENSMUST00000117648|mus_mus|FALSE|FALSE (ssRNA)
RNA: GGGAGUUCUACAGUCCGACGAUCAUUAGGACUCUCAAAGUAUGCAGCGGCAUUUUCAUCUGCUCUGUUGCUGGCUACAAAAGAUGGCACCACUGGCAUGGAUCUUUGCAUUGGAUACUCAGAAGAAAUGUUGGCCAAAGGUGUCAACAGAGGAUUGAGCAUCA
B20: 15109990_15111016_889_CDS_ENSG00000179889_ENST00000396410|human|control|control (ssRNA)
RNA: GGGAGUUCUACAGUCCGACGAUCUGAGGAGACAUAACCCAGAGCCAAUGUUGCCAGAUUCACACCCUCCACAUGAAGCCAUAUGCCAUACUGCUCACAGAGUUCUUUCAAUCUCCCAAUCUUGUCUGUGUGUCCUACUGCUGCCAACAGAGGAUUGAGCAUCA
B21: 17503471_17513584_185_CDS_ENSG00000151552_ENST00000428702|human|control|control (ssRNA)
RNA: GGGAGUUCUACAGUCCGACGAUCCUUAAAGAGAGACUUGGAUUUGGCAUUGCCCCCGGCCCAUCCUCCAGCAACGCAAAGAAUUGCAUCCACCUUCUCUUCACCCAAGAGCUUUCCAACCUCAGCAGUCACCCAGUUGCGGGCCAACAGAGGAUUGAGCAUCA
B22: chr10:33190432:33190433:-_ENSG00000150093_ENST00000302278|hu_mus|hu_hu_hu_mus_True|1_98 (ssRNA)
RNA: GGGAGUUCUACAGUCCGACGAUCUACAUUUUCCAAACCUGCACAUGAAUAAAACCCUGGCCACAGAGCCCCAAAACUACCCUACUGUGACUAAGAUGCUGCUGCUGUGAGCUUGGUGUUGCAAAAUCCGCCUGAGUCAGUACUCAACAGAGGAUUGAGCAUCA

What follows are binders tested against T1, UNK ZnF1-3 (assay: nsRBNS (natural sequence RNA bind-n-seq); RBNS binding buffer (assumed for nsRBNS): 25 mM Tris pH 7.5, 150 mM KCl, 3 mM MgCl2, 0.01% Triton X-100, 500 ug/ml BSA, 20 U/ml SUPERase-In, 4 C; UNK is unkempt and MSI1 is Musashi-1; names of the RNAs are library labels; protein concentration not given here; high values mean tight binding).

| Binder | binding signal |
| --- | --- |
| B1 | 0.929 enrichment R |
| B2 | 0.482 enrichment R |
| B3 | 1.03 enrichment R |
| B4 | 0.64 enrichment R |
| B5 | 0.624 enrichment R |
| B6 | 0.921 enrichment R |
| B7 | 0.664 enrichment R |
| B8 | 6.29 enrichment R |
| B9 | 0.873 enrichment R |
| B10 | 1.36 enrichment R |
| B11 | 1.5 enrichment R |
| B12 | 4.07 enrichment R |
| B13 | 1.32 enrichment R |
| B14 | 1.5 enrichment R |
| B15 | 0.994 enrichment R |
| B16 | 1.33 enrichment R |
| B17 | 3.95 enrichment R |
| B18 | 13.4 enrichment R |
| B19 | 1.22 enrichment R |
| B20 | 1.36 enrichment R |
| B21 | 1.33 enrichment R |
| B22 | 1.13 enrichment R |
